In PubChem BioAssay AID651598 (Sanford-Burnham Center for Chemical Genomics, 2012) one finds inhibition data, which are given here for three molecules.

Where “and” joins values, the source holds several entries; their conditions need not be identical. Identical values can stand only once.

This assay deals with Apelin receptor (Homo sapiens) (UniProt P35414). Description: APJ beta-arrestin recruitment blockade alongside CXCR6 – cell-based, DiscoveRx, panel, CHO-K1, counter-screen for CXCR6 antagonist project, SAR follow-up (AID 651598). The note with it: CHO-K1 PathHunter beta-arrestin luminescence, antagonist mode; run 3, at 80 µM (top of the series). Background: Activated receptors often draw arrestin, which recruitment assays turn into a signal.
Sequence of Apelin receptor (Homo sapiens) (P35414 whole entry, looked up): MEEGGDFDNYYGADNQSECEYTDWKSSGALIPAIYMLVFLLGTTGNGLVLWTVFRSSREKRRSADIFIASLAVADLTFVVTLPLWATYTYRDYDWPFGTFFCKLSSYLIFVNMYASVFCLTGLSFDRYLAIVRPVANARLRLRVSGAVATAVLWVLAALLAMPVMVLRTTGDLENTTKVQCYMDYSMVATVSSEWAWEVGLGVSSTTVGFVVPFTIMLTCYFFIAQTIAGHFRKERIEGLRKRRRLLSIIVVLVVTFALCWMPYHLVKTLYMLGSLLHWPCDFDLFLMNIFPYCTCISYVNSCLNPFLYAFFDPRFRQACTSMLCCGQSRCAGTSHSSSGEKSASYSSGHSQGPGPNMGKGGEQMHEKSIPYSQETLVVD
For the molecule `COc1cc(C(=O)NC2CCN(CC(=O)Nc3ccccc3)CC2)cc(OC)c1OC`, the inhibition – broadly, the relative decrease from the control value, in per cent – is 19.7%.
For the molecule `COc1cc(C(=O)NC2CC3CCCC(C2)N3CC(=O)Nc2ccccc2)cc(OC)c1OC` (stereo not drawn), the inhibition was -24.7% and 10.7% and 13.8%.
The result for `COc1cc(C(=O)NC2CC3CCC(C2)N3CC(=O)Nc2ccccc2)cc(OC)c1OC` (stereo not drawn) reads 2.29% and 12.1%.
